Laboratory results: PubChem BioAssay (EPA / NIEHS)
Activity calls are given as the source filed them. The calls were made as follows: active = hit-call score of the fitted dose curve at least 0.9, where 1 is the maximum; inactive = score below 0.9.

Columns and labels:
Conditions in all cases: mRNA level, 48 h; actives raise or lower the signal
[1] = read-out: Insulin Like Growth Factor 1 (IGF1), IGF1 (gene 3479); assay: LTEA_HepaRG_IGF1: Life Technologies and Expression Analysis (LTEA) Assay for Insulin Like Growth Factor 1 (IGF1) using HepaRG (AID 2283506)
Outline: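 Expression measured by TaqMan qRT-PCR on a Fluidigm array, with three housekeeping genes for normalisation, after 48 h treatment of HepaRG cells. Top concentration 100 uM with half-log steps, 0.5% DMSO vehicle, bidirectional fit.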

[2] = read-out: Intercellular Adhesion Molecule 1 (ICAM1), ICAM1 (gene 3383); assay: LTEA_HepaRG_ICAM1: Life Technologies and Expression Analysis (LTEA) Assay for Intercellular Adhesion Molecule 1 (ICAM1) using HepaRG (AID 2283507)
Outline: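 Gain or loss of transcript in HepaRG hepatic cells is quantified by qRT-PCR after 48 h chemical exposure (up to 100 uM, half-log steps), with DMSO as baseline.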

[3] = read-out: Insulin-like growth factor-binding protein 1 (IGFBP1), IGFBP1 (gene 3484); assay: LTEA_HepaRG_IGFBP1: Life Technologies and Expression Analysis (LTEA) Assay for Insulin-like growth factor-binding protein 1 (IGFBP1) using HepaRG (AID 2283508)
Outline: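 mRNA induction or loss was quantified by qRT-PCR after 48 h chemical exposure of human HepaRG cells, with 0.5% DMSO as vehicle and baseline. Concentration-response over eight points up to 100 uM.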

[4] = read-out: Interleukin 6 Receptor (IL6R), IL6R (gene 3570); assay: LTEA_HepaRG_IL6R: Life Technologies and Expression Analysis (LTEA) Assay for Interleukin 6 Receptor (IL6R) using HepaRG (AID 2283510);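 as to AC50: differentiated human HepaRG liver cells in serum-free induction medium; TaqMan qRT-PCR signal normalized to ACTB GAPDH and POLR2A housekeeping genes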
Outline: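 IL6R transcript level by qRT-PCR after 48 h chemical exposure (8-point, half-log, max 100 uM, 0.5% DMSO vehicle) of HepaRG cells in serum-free induction medium. Normalized to three housekeeping genes; curves fitted in both directions relative to DMSO.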

[5] = read-out: Potassium channel subfamily K member 1 (KCNK1), KCNK1 (gene 3775); assay: LTEA_HepaRG_KCNK1: Life Technologies and Expression Analysis (LTEA) Assay for Potassium channel subfamily K member 1 (KCNK1) using HepaRG (AID 2283511)
Outline: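 Human HepaRG cultures receive test chemicals for 48 h in 0.5% DMSO, top concentration 100 uM with half-log dilutions. Induction or suppression of KCNK1 mRNA relative to DMSO is derived by bidirectional fitting of qRT-PCR data.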

[6] = read-out: Keratin 19 (KRT19), KRT19 (gene 3880); assay: LTEA_HepaRG_KRT19: Life Technologies and Expression Analysis (LTEA) Assay for Keratin 19 (KRT19) using HepaRG (AID 2283512)
Outline: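 Gene-expression endpoint in the human liver line HepaRG after 48 h exposure to up to 100 uM test chemical with 0.5% DMSO vehicle; KRT19 mRNA by qRT-PCR, analyzed bidirectionally versus DMSO.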

[7] = read-out: JUN Transcription Factor, JUN (gene 3725); assay: LTEA_HepaRG_JUN: Life Technologies and Expression Analysis (LTEA) Assay for JUN Transcription Factor using HepaRG (AID 2283513)
Outline: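 mRNA measured by TaqMan qRT-PCR after 48 h chemical exposure of HepaRG cultures; normalization to three housekeeping genes. Duplicate eight-point half-log curves from 100 uM in 0.5% DMSO; gain or loss fitted against DMSO baseline.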

[8] = read-out: Lipase C (LIPC), LIPC (gene 3990); assay: LTEA_HepaRG_LIPC: Life Technologies and Expression Analysis (LTEA) Assay for Lipase C (LIPC) using HepaRG (AID 2283514)
Outline: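 In this multiplexed gene-expression screen, human HepaRG cultures received test chemicals for 48 h across eight concentrations with 100 uM highest, in duplicate. Values reflect LIPC mRNA induction or suppression versus DMSO vehicle, from normalized qRT-PCR.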

[9] = read-out: MicroRNA 122 (MIR122), gene 406906; assay: LTEA_HepaRG_MIR122: Life Technologies and Expression Analysis (LTEA) Assay for MicroRNA 122 (MIR122) using HepaRG (AID 2283516); also: the transcript read is the microRNA miR-122
Outline: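 Expression measured by microfluidic qRT-PCR with three housekeeping genes for normalisation, after 48 h treatment of HepaRG cultures. Eight concentrations (top 100 uM, half-log steps, 0.5% DMSO vehicle) in duplicate; gain or loss fitted relative to vehicle.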

[10] = read-out: matrix metalloproteinase-10 (MMP10), MMP10 (gene 4319); assay: LTEA_HepaRG_MMP10: Life Technologies and Expression Analysis (LTEA) Assay for matrix metalloproteinase-10 (MMP10) using HepaRG (AID 2283517)
Outline: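 In differentiated HepaRG cultures kept in 0.5% DMSO, test chemicals act for 48 h over an eight-point range with a top dose of 100 uM. Expression is then quantified by TaqMan RT-PCR against ACTB, GAPDH and POLR2A.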

MYC, MYC (gene 4609) = assay: LTEA_HepaRG_MYC: Life Technologies and Expression Analysis (LTEA) Assay for MYC using HepaRG (AID 2283518)
Outline: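 Cells are thawed, plated and cultured 48 h, then treated for 48 h with test chemicals (eight half-log concentrations from 100 uM, 0.5% DMSO vehicle). RNA is isolated and MYC expression quantified by qRT-PCR against three housekeeping genes.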

[11] = read-out: matrix metalloproteinase-3 (MMP3), MMP3 (gene 4314); assay: LTEA_HepaRG_MMP3: Life Technologies and Expression Analysis (LTEA) Assay for matrix metalloproteinase-3 (MMP3) using HepaRG (AID 2283519)
Outline: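 Human liver HepaRG cultures received chemicals (top concentration 100 uM, 0.5% DMSO) for 48 h in duplicate. MMP3 mRNA induction or loss was then assessed via TaqMan qRT-PCR with housekeeping-gene normalisation.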

[12] = read-out: Paternally Expressed 10 (PEG10), PEG10 (gene 23089); assay: LTEA_HepaRG_PEG10: Life Technologies and Expression Analysis (LTEA) Assay for Paternally Expressed 10 (PEG10) using HepaRG (AID 2283520);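 as to AC50: differentiated HepaRG human liver cells in serum-free induction medium with 0.5% DMSO; PEG10 transcript by qRT-PCR normalised to ACTB GAPDH and POLR2A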
Outline: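 PEG10 transcript measured by Fluidigm qRT-PCR, normalized to three housekeeping genes, in HepaRG cells treated 48 h (highest 100 uM, half-log steps, 0.5% DMSO vehicle). Cells plated 48 h before switching to serum-free induction medium.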

[13] = read-out: Nuclear factor NF-kappa-B p105 subunit (Homo sapiens) (UniProt P19838); assay: LTEA_HepaRG_NFKB1: Life Technologies and Expression Analysis (LTEA) Assay for Nuclear Factor Kappa B Subunit 1 (NFKB1) using HepaRG (AID 2283521);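 also: differentiated human HepaRG liver cells in serum-free induction medium; TaqMan qRT-PCR transcript normalised to ACTB GAPDH and POLR2A housekeeping genes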
Outline: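 HepaRG, 48 h exposure; 8-pt half-log series from 100 uM in 0.5% DMSO; duplicates. Readout: NFKB1 mRNA by qRT-PCR (Fluidigm arrays), housekeeping-normalized. Gain/loss fit vs DMSO baseline.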

[14] = read-out: Protein phosphatase 2A (PPP2R4), PTPA (gene 5524); assay: LTEA_HepaRG_PPP2R4: Life Technologies and Expression Analysis (LTEA) Assay for Protein phosphatase 2A (PPP2R4) using HepaRG (AID 2283522)
Outline: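 Expression was quantified by Fluidigm qRT-PCR normalised to three housekeeping genes after 48 h treatment. Human HepaRG cells received an 8-point series from 100 µM downward by half-logs, in duplicate with 0.5% DMSO vehicle and 1 mM phenobarbital as induction control.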

[15] = read-out: Phosphatase and tensin (PTEN), PTEN (gene 5728); assay: LTEA_HepaRG_PTEN: Life Technologies and Expression Analysis (LTEA) Assay for Phosphatase and tensin (PTEN) using HepaRG (AID 2283523)
Outline: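 Expression of PTEN is quantified in the human liver line HepaRG following two days of dosing (top concentration 100 uM, half-log dilutions, 0.5% DMSO). Values derive from bidirectional curve fitting relative to DMSO controls.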

[16] = read-out: solute carrier (SLC22A1), SLC22A1 (gene 6580); assay: LTEA_HepaRG_SLC22A1: Life Technologies and Expression Analysis (LTEA) Assay for solute carrier (SLC22A1) using HepaRG (AID 2283524);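 as to AC50: differentiated human HepaRG liver cells in serum-free induction medium; TaqMan qRT-PCR normalized to ACTB GAPDH and POLR2A housekeeping genes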
Outline: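 Transcript induction or suppression of SLC22A1 in human HepaRG cultures is scored after 48 h chemical treatment, with DMSO (0.5%) as baseline for bidirectional fitting. Concentrations span eight half-log points topping at 100 uM.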

[17] = read-out: Pyruvate Dehydrogenase Kinase 4 (PDK4), PDK4 (gene 5166); assay: LTEA_HepaRG_PDK4: Life Technologies and Expression Analysis (LTEA) Assay for Pyruvate Dehydrogenase Kinase 4 (PDK4) using HepaRG (AID 2283525)
Outline: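 Eight-point, half-log concentration series (max 100 uM, 0.5% DMSO) applied to differentiated HepaRG cells for 48 h in duplicate. Endpoint: PDK4 mRNA induction or repression by qRT-PCR against DMSO baseline.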

[18] = read-out: Interleukin 6 (IL6), IL6 (gene 3569); assay: LTEA_HepaRG_IL6: Life Technologies and Expression Analysis (LTEA) Assay for Interleukin 6 (IL6) using HepaRG (AID 2283509)
Outline: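 Changes in IL6 mRNA, up or down relative to 0.5% DMSO controls, were derived from concentration-response curves in human HepaRG cells treated for 48 h at up to 100 uM, with ACTB, GAPDH and POLR2A as normalizers.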

Measured: AC50

Sequence of Nuclear factor NF-kappa-B p105 subunit (Homo sapiens) (P19838 whole entry, looked up): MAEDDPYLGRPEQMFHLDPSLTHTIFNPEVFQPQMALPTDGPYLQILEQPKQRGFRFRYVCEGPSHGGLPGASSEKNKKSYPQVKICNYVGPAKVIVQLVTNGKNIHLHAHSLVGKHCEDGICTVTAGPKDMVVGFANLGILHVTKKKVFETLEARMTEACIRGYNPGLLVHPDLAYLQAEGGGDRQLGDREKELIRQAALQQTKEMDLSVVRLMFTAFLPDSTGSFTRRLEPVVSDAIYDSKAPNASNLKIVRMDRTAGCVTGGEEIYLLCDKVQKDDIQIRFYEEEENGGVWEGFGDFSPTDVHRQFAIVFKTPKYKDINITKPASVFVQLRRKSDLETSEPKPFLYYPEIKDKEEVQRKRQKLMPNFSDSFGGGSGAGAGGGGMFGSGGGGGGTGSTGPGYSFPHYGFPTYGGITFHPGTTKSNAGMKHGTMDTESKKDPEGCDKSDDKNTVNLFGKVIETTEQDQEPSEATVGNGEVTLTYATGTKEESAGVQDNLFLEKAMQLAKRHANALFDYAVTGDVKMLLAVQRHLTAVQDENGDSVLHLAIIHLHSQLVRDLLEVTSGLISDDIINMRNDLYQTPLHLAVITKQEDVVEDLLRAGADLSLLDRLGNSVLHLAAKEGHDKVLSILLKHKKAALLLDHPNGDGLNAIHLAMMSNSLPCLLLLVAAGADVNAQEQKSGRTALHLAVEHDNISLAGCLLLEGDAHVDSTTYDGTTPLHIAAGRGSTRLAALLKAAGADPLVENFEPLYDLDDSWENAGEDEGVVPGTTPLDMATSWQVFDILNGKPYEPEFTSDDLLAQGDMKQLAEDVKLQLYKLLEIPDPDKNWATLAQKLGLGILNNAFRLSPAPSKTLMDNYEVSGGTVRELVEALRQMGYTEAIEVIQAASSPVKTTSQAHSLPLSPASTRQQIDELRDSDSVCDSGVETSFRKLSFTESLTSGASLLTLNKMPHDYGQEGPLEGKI

CCCOC(=O)c1ccc(C(=O)OCCC)nc1
not listed: [18]
inactive: all other assays above

CCC(C)OC(=O)N1CCCCC1CCO (stereo not drawn)
not listed: [8] | [18]
inactive: all other assays above

C=CCOC(Cn1ccnc1)c1ccc(Cl)cc1Cl (stereo not drawn)
active: [1] 18.3 µM | [2] 13.2 µM | [3] 30 µM | [4] 12.7 µM | [5] 50 µM | [6] 12.3 µM | [7] 75.5 µM | [9] 20.5 µM | [10] 34.4 µM | MYC, MYC (gene 4609) 36 µM | [11] 75.2 µM | [12] 28.4 µM | [14] 87.5 µM | [16] 31.3 µM | [17] 29 µM
inactive: [15]

COC(=O)c1ccc(I)cc1S(=O)(=O)NC(=O)Nc1nc(C)nc(OC)n1
not listed: [8] | [13] | [18]
inactive: all other assays above

CCNc1nc(N)nc(Cl)n1
not listed: [8] | [18]
inactive: all other assays above

COC(=O)c1ccccc1C(=O)O
not listed: [3]
inactive: all other assays above

CCCOC(=O)NCCCN(C)C
not listed: [8] | [13] | [18]
inactive: all other assays above
